An excerpt weighted towards active compounds, which were near 7.1% of everything screened.
ELG1 genotoxic – qHTS screen for small molecules that induce genotoxicity in human embryonic kidney (HEK293T) cells expressing luciferase-tagged ELG1; Potency, µM (series often up to 46 µM), for the others: at the top dose activity change, positive = activation, most hits filed as activators; HEK293T ELG1-luciferase reporter, luminescence, 16 h; 330,000 compounds, 1.3% hits; AID 504466, 2011; also: % of control where 0% means no effect; nearly all actives have a fitted effect of over 60% in size
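HEK293T cells expressing luciferase-tagged ELG1 were treated with compound or DMSO for 16 hr at 37°C. Luciferase activity was then read after 30 min with ONE-Glo at room temperature; rising signal flags genetic stress.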
ELG1 DNA repair – qHTS screen for small molecules that inhibit ELG1-dependent DNA repair in human embryonic kidney (HEK293T) cells expressing luciferase-tagged ELG1. HEK293T ELG1-luciferase reporter, luminescence, 16 h; DNA damage induced by 5-fluorouridine. 330,000 compounds, 2.3% hits. AID 504467, 2011. Potency, µM (series often up to 46.1 µM), for the others: top-dose activity change, negative = inhibition, usual class: inhibitors; also: % is scaled to controls: 0 for no effect and ±100 for the full control effect; nearly all actives have a fitted effect of over 55% in size
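Cells (2,000 per well) received 5-fluorouridine plus test compound or DMSO and were incubated 16 hr at 37 °C, 5% CO2. Luciferase activity was read by luminescence 30 min after ONE-Glo addition; signal suppression marked inhibition of damage-induced ELG1 function.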
p53 reactivation – qHTS assay for re-activators of p53 using a Luc reporter | H1299 p53-A138V BP100-luciferase reporter, luminescence, 24 h | Potency, µM (series often up to 92.2 µM), without a hit: at the highest dose activity change, positive = activation, most hits filed as activators | 320,000 compounds, 0.063% hits; also: % of control where 0% means no effect; nearly all actives have a fitted effect of over 45% in size
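H1299 (p53-null), stable ts p53-A138V + BP100-Luc; 1000 cells/well, Opti-MEM/10% FBS; cpd 4 pt, 1:5; 24 h, 37 deg C, 5% CO2; detection reagent 10 min RT; luminescence.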
A-T KAP1 phos – qHTS Assay for Identifying a Potential Treatment of Ataxia-Telangiectasia | F2112 A-T fibroblasts, KAP-1 phosphorylation AlphaLISA; neocarzinostatin DNA damage 30 min before lysis | Potency, µM (doses to about 57.5 µM), for the others: at the highest dose activation, hits mostly activators | AID 485349, 2010 | 320,000 compounds, 0.19% hits; also: % of control where 0% means no effect; nearly all actives have a fitted effect of over 45% in size
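ATM-like activity read as KAP-1 phosphorylation via AlphaLISA donor/acceptor antibody pairs after lysis and 6 hr at 25C. Cells were ATM-null patient fibroblasts (F2112, hTERT), dosed 60 min, then exposed to the DSB inducer NCS for 30 min.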
MCF10A rerep – A quantitative high throughput screen for small molecules that induce DNA re-replication in MCF 10a normal breast cells. 350,000 compounds, 2.9% hits. MCF 10A DNA re-replication, Hoechst nuclear intensity, 48 h. Potency, µM (highest dose often 46.1 µM), for the others: top-dose activity, positive = re-replication, usual class: activators; also: % of control where 0% means no effect; nearly all actives have a fitted effect of over 50% in size
SW480 rereplic – A quantitative high throughput screen for small molecules that induce DNA re-replication in SW480 colon adenocarcinoma cells; AID 624297, 2012; Potency, µM (doses to about 46.1 µM), for the others: at the top dose re-replication activation, most hits filed as activators; 340,000 compounds, 1.8% hits; SW480 DNA re-replication, Hoechst DNA content imaging, 48 h; also: % of control where 0% means no effect; nearly all actives have a fitted effect of over 55% in size
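SW480 cells exposed to compounds for 48 hr at 37 C, 5% CO2, then Hoechst-stained 40 min. Nuclear DNA content imaged by fluorescence scanning (405 nm excitation, 500-530 nm emission); re-replication scored as increased high-intensity nuclei.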
An asterisk follows results filed as active; ? = inconclusive; · = no result shown. Calls follow the shape of the dose curve; as a rule, active = well fitted curve in the direction sought with a large enough effect; inconclusive = small, poorly fitted or top-dose-only effect, or another doubt; inactive = no such curve, though single readings can be large; an effect the other way counts as inactive or inconclusive. Potency is read from the fitted curve at half-maximal effect.

SMILES	ELG1 genotoxic	ELG1 DNA repair	p53 reactivation	A-T KAP1 phos	MCF10A rerep	SW480 rereplic
Cc1nc(SCC(=O)NCC2CCCO2)c2cc(-c3ccccc3)sc2n1 (configuration not stated)	0%	7%	?	5%	21µM*	-3%
Cc1noc(NS(=O)(=O)c2ccc(NC(=O)c3cc4ccccc4o3)cc2)c1C	3%	-1%	-16%	12%	0%	-10%
Cc1cc(N2CCC(C)CC2)c(F)cc1[N+](=O)[O-]	?	18%	5%	-3%	-1%	-9%
COc1cccc(C2C=C(c3ccc(OC)cc3OC)Nc3nnnn32)c1 (configuration not stated)	-15%	18µM*	12%	6%	?	?
Cc1nc2ccc(NC(=O)c3cccc(S(=O)(=O)N(C)c4ccccc4)c3)cc2s1	-9%	18µM*	-7%	6%	12%	2%
O=C(CN1C(=O)C(=O)N(Cc2ccccc2)C1=O)Nc1cc(Cl)cc(Cl)c1	11%	10%	-4%	10%	?	18µM*
Oc1ccc(NC(=S)N=Nc2c(O)[nH]c3ccc(Br)cc23)cc1	-5%	16µM*	2%	-9%	?	?
CCCN1C(=O)c2ccc(C(=O)Nc3nccs3)cc2C1=O	5%	29%	8%	-12%	0%	-3%
CC(=O)n1cc(Nc2ccccc2C(=O)O)c2ccccc21	-2%	1%	0%	9%	3%	-3%
CC(C)Cc1ccc(/C=C/C(=O)NC2CC2)cc1	16µM*	?	?	-8%	?	14%
CNC(=O)/C(C#N)=C/c1c(N2CCN(c3ccc(OC)cc3)CC2)nc2c(C)cccn2c1=O	-10%	?	-8%	-20%	21µM*	-1%
C=C(C(=O)c1ccccc1)C(NC(C)(C)C)c1ccccc1 (configuration not stated)	·	·	·	·	1.8µM*	2.9µM*
Cc1c(/C=N/NC(=O)c2ccc(Br)o2)cnn1C	3%	?	3%	-4%	16%	-13%
Cc1ccc(NC(=O)COC(=O)C2CCC2)cc1S(=O)(=O)N1CCOCC1	3%	8%	-1%	-1%	3%	1%
O=C(CCl)Nc1cc(SCC(O)CO)cc([N+](=O)[O-])c1 (configuration not stated)	-25%	3.3µM*	-7%	2%	?	5.8µM*
COC(=O)c1[nH]c2cc(C)ccc2c1NC(=O)CN1CCCc2ccccc21	5%	?	13%	2%	?	19%
Cc1ccc(C)c(OCC(=O)N/N=C/c2c(C)nn(-c3ccccc3)c2Cl)c1	2%	-15%	0%	-2%	·	·
Cc1cc(NC(=O)CSc2nc3cc(Cl)ccc3o2)no1	1%	5%	0%	0%	9%	9%
CC(=O)NS(=O)(=O)c1ccc(NC(=O)c2cccc(S(=O)(=O)N3CCc4ccccc43)c2)cc1	1%	-9%	-4%	4%	-1%	-5%
CC1CC2(C)Oc3ccccc3CC2C(C)C1CNCCCN(C)C (configuration not stated)	-19%	?	-10%	-1%	7.3µM*	5.2µM*
Cc1ccccc1NC(=O)COC(=O)/C=C/c1cn(-c2ccccc2)nc1-c1cccnc1	0%	?	5%	-2%	5%	-2%
Cc1ccccc1N1C(=O)CC(Sc2nnc(-c3ccccc3)o2)C1=O (configuration not stated)	1%	16%	-57%	-8%	?	16µM*
Cc1ccnc(N2C(=O)c3ccccc3C2=O)c1	-5%	0%	-3%	-5%	-2%	-4%
Cc1ccc2nc(SCC(=O)NCC3CCCO3)c(C#N)cc2c1 (configuration not stated)	10%	21%	8%	2%	1%	-4%
COc1ccccc1C(=O)Nc1ccc2c(c1)OCO2	15µM*	?	?	·	-7%	-8%
SMILES	ELG1 genotoxic	ELG1 DNA repair	p53 reactivation	A-T KAP1 phos	MCF10A rerep	SW480 rereplic
NS(=O)(=O)c1ccc(NC2=CC(=O)C(=O)c3ccccc32)cc1	-17%	10µM*	-5%	-7%	?	3.3µM*
Cc1nnc(SCC(=O)N(CC(C)C)c2c(N)n(Cc3ccccc3)c(=O)[nH]c2=O)n1N	-5%	?	1%	11%	2%	1.3µM*
CCCCCCCN(C(=O)CCl)c1ccccc1C	-9%	-15%	-45%	5%	0%	7.3µM*
CCOC(=O)c1c(C)nc(C)c(C(=O)OCC)c1-c1ccc(O)c(OC)c1	-6%	?	1%	-1%	?	3.7µM*
CC(C)Cn1c2c(c(=O)[nH]c1=O)C(C(F)(F)F)(C(F)(F)F)N=C(CCC1CCCCC1)N2	3%	4%	-8%	8%	16µM*	2%
CN(C)S(=O)(=O)c1ccc(Cl)c(C(=O)Nc2nc3ccccc3[nH]2)c1	-1%	-13%	1%	-8%	0%	-2%
COC1=C(OC)C(=O)C(Sc2ccc3ccccc3c2)=CC1=O	·	·	·	·	5.8µM*	18µM*
Cc1ccc(Nc2nc3ccccc3s2)cc1	7.3µM*	?	?	3%	3%	-2%
CCc1cc(=O)oc2cc(C)cc(OC(C)C(=O)NC(Cc3c[nH]c4ccc(O)cc34)C(=O)O)c12 (configuration not stated)	1%	-5%	·	-10%	?	-1%
CCc1ccc(-c2cc(N)n(-c3ccccc3)n2)cc1	2.6µM*	?	?	1%	-2%	-5%
CCn1cc(C(=O)NCC(C)C)c(=O)c2cc(F)c(N3CCN(C(=O)c4ccco4)CC3)cc21	-9%	-1%	3%	-4%	?	-2%
Cc1ccc(-c2csc3ncnc(N4CCN(Cc5ccccc5)CC4)c23)cc1	5%	0%	3%	10%	?	2%
C[C@H](CO)N1C[C@H](C)[C@@H](CN(C)S(C)(=O)=O)Oc2ccc(NS(=O)(=O)c3cn(C)cn3)cc2C1=O	1%	12%	-7%	7%	8%	-2%

Compound activity deposited in PubChem by National Center for Advancing Translational Sciences (NCATS).
